Records with an inconclusive call do not appear. The source made the active and inactive calls. Rule for the calls, unless noted: active = hit-call score of the fitted dose curve at least 0.9, where 1 is the maximum; inactive = score below 0.9.
Key:
[1] = biological target: human RAR-related Orphan Receptor beta (RORb), RORB (gene 6096) (UniProt Q92753); test: ATG_RORb_TRANS: Attagene TRANS-FACTORIAL HepG2 Assay for human RAR-related Orphan Receptor beta (RORb) (AID 2283010; active = hit-call score of the fitted dose curve at least 0.9, where 1 is the maximum)
Procedure, shortened: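 HepG2, transient MRTU transfection (GAL4-UAS reporters, exogenous NR-Gal4 chimeras); 24 h compound exposure; total RNA → RT-PCR → 6-FAM primer extension → HpaI digest → CE fluorescence. Positive direction vs DMSO baseline.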

[2] = biological target: human RAR-related Orphan Receptor gamma (RORg), RORC (gene 6097) (UniProt P51449); test: ATG_RORg_TRANS: Attagene TRANS-FACTORIAL HepG2 Assay for human RAR-related Orphan Receptor gamma (RORg) (AID 2283011; active = hit-call score of the fitted dose curve at least 0.9, where 1 is the maximum)
Procedure, shortened: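 Activity is scored as increase in GAL4-UAS reporter mRNA over DMSO, detected by fluorescent RT-PCR and capillary electrophoresis in HepG2 cells transiently expressing a RORg-Gal4 chimera, 24 h after dosing.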

[3] = biological target: Retinoic acid receptor RXR-alpha (Homo sapiens) (UniProt P19793); test: ATG_RXRa_TRANS: Attagene TRANS-FACTORIAL HepG2 Assay for human Retinoid X Receptor alpha (RXRa) (AID 2283012; active = hit-call score of the fitted dose curve at least 0.9, where 1 is the maximum)
Procedure, shortened: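 Read-out: fluorescent reporter-transcript fragments quantified by capillary electrophoresis after RT-PCR. Transiently transfected HepG2 cells carrying GAL4-UAS reporters and NR-GAL4 chimeras were exposed to chemical for 24 h; activity scored as increase over DMSO.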

[4] = biological target: human Retinoid X Receptor beta (RXRb), RXRB (gene 6257) (UniProt P28702); test: ATG_RXRb_TRANS: Attagene TRANS-FACTORIAL HepG2 Assay for human Retinoid X Receptor beta (RXRb) (AID 2283013; active = hit-call score of the fitted dose curve at least 0.9, where 1 is the maximum)
Procedure, shortened: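 Read-out: reporter mRNA induction via RT-PCR plus capillary electrophoresis fluorescence, analysed as signal increase relative to DMSO. Cells were human HepG2, transiently transfected with GAL4-UAS reporter constructs and chimeric receptor-Gal4 fusions, dosed for 24 h.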

[5] = read-out: E-selectin (Homo sapiens) (UniProt P16581); test: BSK_3C_Eselectin: BioMAP Diversity Plus: 3C Assay for Eselectin Biomarker Activity (AID 2283015); details: primary human endothelial cells (HUVEC); actives raise or lower the signal
Procedure, shortened: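 Human vascular endothelium from umbilical vein is exposed to test chemicals for 24 h. E-selectin levels are read by ELISA and compared with DMSO controls.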

[6] = read-out: Interleukin-1 alpha (IL1a), IL1A (gene 3552); test: BSK_BE3C_IL1a: BioMAP Diversity Plus: BE3C Assay for Interleukin-1 alpha (IL1a) Biomarker Activity (AID 2283016); details: primary human bronchial epithelial cells; actives raise or lower the signal
Procedure, shortened: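 ELISA read-out of IL-1a from human lung bronchial epithelial primary cells, 24 h post-dose. Gain or loss of signal fitted relative to DMSO negative control.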

[7] = read-out: Monocyte Chemoattractant Protein-1 (MCP1), CCL2 (gene 6347); test: BSK_3C_MCP1: BioMAP Diversity Plus: 3C Assay for Monocyte Chemoattractant Protein-1 (MCP1) Biomarker Activity (AID 2283017); details: primary human endothelial cells (HUVEC); actives raise or lower the signal
Procedure, shortened: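 Endothelial cells from human umbilical vein are dosed with chemical, cultured 24 h, then assayed for MCP-1 by ELISA; both increases and decreases are modelled against DMSO controls.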

[8] = read-out: Monocyte Chemoattractant Protein-1 (MCP1), CCL2 (gene 6347); test: BSK_4H_MCP1: BioMAP Diversity Plus: 4H Assay for Monocyte Chemoattractant Protein-1 (MCP1) Biomarker Activity (AID 2283018); details: primary human endothelial cells (HUVEC); actives raise or lower the signal
Procedure, shortened: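 HUVEC primary cells, 24 h post-dose, MCP-1 by ELISA. Gain or loss of signal fitted bidirectionally vs DMSO baseline. Cytotoxicity: SRB stain (0.1% after 10% TCA fixation), read 560 nm, parallel cultures.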

[9] = read-out: Human Leukocyte Antigen - DR isotype (HLADR), HLA-DRA (gene 3122); test: BSK_3C_HLADR: BioMAP Diversity Plus: 3C Assay for Human Leukocyte Antigen - DR isotype (HLADR) Biomarker Activity (AID 2283019); details: primary human endothelial cells (HUVEC); actives raise or lower the signal
Procedure, shortened: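 Endothelial cells from human umbilical vein are treated with test chemical; after 24 h, HLA-DR levels are measured by ELISA. Data are fitted in both directions using DMSO as the baseline.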

[10] = read-out: Interleukin-8 (IL8), CXCL8 (gene 3576); test: BSK_3C_IL8: BioMAP Diversity Plus: 3C Assay for Interleukin-8 (IL8) Biomarker Activity (AID 2283020); details: primary human endothelial cells (HUVEC); actives raise or lower the signal
Procedure, shortened: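 HUVEC, 3C stimulation; 24 h compound exposure; IL-8 read by ELISA; gain or loss of signal fitted relative to DMSO control.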

[11] = read-out: Monokine induced gamma interferon (MIG), CXCL9 (gene 4283); test: BSK_3C_MIG: BioMAP Diversity Plus: 3C Assay for Monokine induced gamma interferon (MIG) Biomarker Activity (AID 2283021); details: primary human endothelial cells (HUVEC); actives raise or lower the signal
Procedure, shortened: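 HUVEC, 3C system; 24 h chemical exposure; MIG by ELISA; bidirectional fit vs DMSO baseline.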

[12] = read-out: Matrix Metallopeptidase 1 (MMP1), MMP1 (gene 4312); test: BSK_BE3C_MMP1: BioMAP Diversity Plus: BE3C Assay for Matrix Metallopeptidase 1 (MMP1) Biomarker Activity (AID 2283024); details: primary human bronchial epithelial cells; actives raise or lower the signal
Procedure, shortened: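 ELISA read-out of MMP1 in human lung bronchial epithelial primary cultures, 24 h post-dose; bidirectional curve fit vs DMSO baseline, gain or loss of signal scored.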

[13] = BSK_3C_Vis: BioMAP Diversity Plus: 3C Assay for Morphology Visualization (AID 2283025); details: primary human endothelial cells (HUVEC);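 note: fitted both ways so gain or loss versus DMSO counts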;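 for AC50: light microscopy image of cell morphology used as background control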
Procedure, shortened: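 HUVEC, 3C system; light microscopy of morphology at 24 h post-dose. Bidirectional fit vs DMSO baseline. Secondary readout, background-control function.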

[14] = read-out: Pselectin, SELP (gene 6403); test: BSK_4H_Pselectin: BioMAP Diversity Plus: 4H Assay for Pselectin Biomarker Activity (AID 2283026); details: primary human endothelial cells (HUVEC); actives raise or lower the signal
Procedure, shortened: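 HUVEC, 24 h chemical exposure; P-selectin read by ELISA. Bidirectional curve fit vs DMSO baseline; gain or loss of signal scored.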

[15] = BSK_4H_SRB: Viability Assessment in the BioMAP Diversity Plus: 4H Assay (AID 2283027); details: primary human endothelial cells (HUVEC);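 note: cells exposed to compound for 24 h before staining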;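 for AC50: curves fitted both ways versus DMSO so AC50 may be loss or gain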
Procedure, shortened: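 Cytotoxicity readout: sulforhodamine B (0.1%) staining of total protein after 10% TCA fixation, measured at 560 nm in human umbilical vein endothelium at 24 h. DMSO set the baseline; fitting was bidirectional.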

[16] = BSK_BE3C_SRB: Viability Assessment in the BioMAP Diversity Plus: BE3C Assay (AID 2283028); details: primary human bronchial epithelial cells;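 for AC50: fitted both ways so AC50 may mark signal gain or loss versus DMSO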
Procedure, shortened: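 Overt cytotoxicity was assessed as total protein in confluent human primary bronchial epithelial cultures 24 h after chemical addition, using 0.1% sulforhodamine B staining read at 560 nm.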

[17] = read-out: Thrombomodulin, THBD (gene 7056); test: BSK_3C_Thrombomodulin: BioMAP Diversity Plus: 3C Assay for Thrombomodulin Biomarker Activity (AID 2283029); details: primary human endothelial cells (HUVEC); actives raise or lower the signal
Procedure, shortened: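 HUVEC, 3C conditions; compound 24 h; thrombomodulin by ELISA; bidirectional curve fit vs DMSO baseline; parallel SRB total-protein staining for cytotoxicity.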

[18] = read-out: Urokinase-type plasminogen activator receptor (uPAR), PLAUR (gene 5329); test: BSK_4H_uPAR: BioMAP Diversity Plus: 4H Assay for Urokinase-type plasminogen activator receptor (uPAR) Biomarker Activity (AID 2283030); details: primary human endothelial cells (HUVEC); actives raise or lower the signal
Procedure, shortened: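 Chemicals are dosed onto human vascular endothelial primary cells (umbilical vein). After 24 h, uPAR is read by ELISA. Gain or loss of signal is fitted relative to DMSO.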

[19] = BSK_3C_SRB: Viability Assessment in the BioMAP Diversity Plus: 3C Assay (AID 2283023); details: primary human endothelial cells (HUVEC);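 note: cells read 24 h after compound dosing; fitted both ways against DMSO so a hit may be signal rise or drop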
Procedure, shortened: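 Cells were dosed with chemical, cultured 24 h, fixed with 10% TCA, stained with 0.1% SRB and read at 560 nm. Human umbilical vein endothelium was used; DMSO served as negative control and baseline.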

[20] = biological target: human Vitamin D Receptor (VDR), VDR (gene 7421) (UniProt P11473); test: ATG_VDR_TRANS: Attagene TRANS-FACTORIAL HepG2 Assay for human Vitamin D Receptor (VDR) (AID 2283022; active = hit-call score of the fitted dose curve at least 0.9, where 1 is the maximum)
Procedure, shortened: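 Fluorescence of labelled reporter cDNA fragments, resolved by capillary electrophoresis, gives mRNA induction after 24 h treatment of HepG2 cells carrying transfected Gal4-fusion reporter units. Activity is fitted in the positive direction with DMSO as baseline.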

Measured: AC50

human RAR-related Orphan Receptor gamma (RORg), RORC (gene 6097), sequence (P51449 whole entry, looked up, the tested form may be a part): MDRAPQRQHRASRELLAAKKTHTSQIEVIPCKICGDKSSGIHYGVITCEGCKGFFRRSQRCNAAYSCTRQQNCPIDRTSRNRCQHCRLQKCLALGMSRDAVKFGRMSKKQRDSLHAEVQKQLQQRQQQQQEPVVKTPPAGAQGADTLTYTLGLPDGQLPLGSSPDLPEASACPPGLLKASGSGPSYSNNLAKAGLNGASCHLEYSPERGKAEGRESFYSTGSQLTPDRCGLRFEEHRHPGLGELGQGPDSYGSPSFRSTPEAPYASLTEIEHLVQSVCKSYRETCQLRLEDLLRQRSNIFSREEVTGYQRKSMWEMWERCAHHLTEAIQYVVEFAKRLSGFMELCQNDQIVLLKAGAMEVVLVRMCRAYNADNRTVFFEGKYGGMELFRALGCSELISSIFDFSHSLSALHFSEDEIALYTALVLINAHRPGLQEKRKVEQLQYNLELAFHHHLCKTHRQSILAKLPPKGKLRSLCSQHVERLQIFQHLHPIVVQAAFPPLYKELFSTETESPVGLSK
human RAR-related Orphan Receptor beta (RORb), RORB (gene 6096), sequence (Q92753 whole entry, looked up, the tested form may be a part): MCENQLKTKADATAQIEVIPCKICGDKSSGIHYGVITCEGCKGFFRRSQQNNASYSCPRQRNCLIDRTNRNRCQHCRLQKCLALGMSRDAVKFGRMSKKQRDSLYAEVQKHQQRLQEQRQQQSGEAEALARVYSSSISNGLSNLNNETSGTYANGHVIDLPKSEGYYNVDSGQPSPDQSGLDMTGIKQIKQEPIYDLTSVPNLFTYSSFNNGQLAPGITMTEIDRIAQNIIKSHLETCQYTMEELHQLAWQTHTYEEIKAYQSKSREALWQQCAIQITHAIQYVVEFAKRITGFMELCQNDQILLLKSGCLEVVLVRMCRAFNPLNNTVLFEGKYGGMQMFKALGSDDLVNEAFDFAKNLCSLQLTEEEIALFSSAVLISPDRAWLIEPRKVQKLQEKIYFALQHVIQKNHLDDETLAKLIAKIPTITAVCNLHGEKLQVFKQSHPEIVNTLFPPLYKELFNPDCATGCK
Retinoic acid receptor RXR-alpha (Homo sapiens), sequence (P19793 whole entry, looked up, the tested form may be a part): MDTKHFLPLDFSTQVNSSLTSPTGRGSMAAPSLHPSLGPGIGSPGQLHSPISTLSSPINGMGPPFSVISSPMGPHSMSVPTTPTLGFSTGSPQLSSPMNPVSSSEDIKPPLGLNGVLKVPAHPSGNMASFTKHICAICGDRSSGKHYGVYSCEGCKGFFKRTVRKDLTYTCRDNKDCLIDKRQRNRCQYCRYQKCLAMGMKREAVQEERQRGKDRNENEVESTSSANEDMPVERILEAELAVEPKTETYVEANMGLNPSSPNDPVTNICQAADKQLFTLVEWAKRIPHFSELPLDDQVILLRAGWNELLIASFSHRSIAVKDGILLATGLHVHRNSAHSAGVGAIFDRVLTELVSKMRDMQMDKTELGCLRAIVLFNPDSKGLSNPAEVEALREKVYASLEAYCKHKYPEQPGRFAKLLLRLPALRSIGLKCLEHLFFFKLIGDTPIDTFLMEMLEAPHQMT
human Vitamin D Receptor (VDR), VDR (gene 7421), sequence (P11473 whole entry, looked up, the tested form may be a part): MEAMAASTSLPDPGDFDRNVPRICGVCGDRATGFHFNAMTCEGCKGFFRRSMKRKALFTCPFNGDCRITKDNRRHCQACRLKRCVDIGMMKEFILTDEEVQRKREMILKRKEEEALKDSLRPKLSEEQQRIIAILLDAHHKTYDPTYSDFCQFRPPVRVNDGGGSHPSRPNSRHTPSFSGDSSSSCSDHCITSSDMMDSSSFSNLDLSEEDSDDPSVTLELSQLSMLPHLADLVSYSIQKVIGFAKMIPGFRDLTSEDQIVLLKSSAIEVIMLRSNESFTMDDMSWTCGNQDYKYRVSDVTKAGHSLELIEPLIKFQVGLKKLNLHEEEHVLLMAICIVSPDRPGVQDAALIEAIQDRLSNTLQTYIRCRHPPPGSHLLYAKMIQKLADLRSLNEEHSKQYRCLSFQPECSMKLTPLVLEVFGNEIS
E-selectin (Homo sapiens), sequence (P16581 whole entry, looked up): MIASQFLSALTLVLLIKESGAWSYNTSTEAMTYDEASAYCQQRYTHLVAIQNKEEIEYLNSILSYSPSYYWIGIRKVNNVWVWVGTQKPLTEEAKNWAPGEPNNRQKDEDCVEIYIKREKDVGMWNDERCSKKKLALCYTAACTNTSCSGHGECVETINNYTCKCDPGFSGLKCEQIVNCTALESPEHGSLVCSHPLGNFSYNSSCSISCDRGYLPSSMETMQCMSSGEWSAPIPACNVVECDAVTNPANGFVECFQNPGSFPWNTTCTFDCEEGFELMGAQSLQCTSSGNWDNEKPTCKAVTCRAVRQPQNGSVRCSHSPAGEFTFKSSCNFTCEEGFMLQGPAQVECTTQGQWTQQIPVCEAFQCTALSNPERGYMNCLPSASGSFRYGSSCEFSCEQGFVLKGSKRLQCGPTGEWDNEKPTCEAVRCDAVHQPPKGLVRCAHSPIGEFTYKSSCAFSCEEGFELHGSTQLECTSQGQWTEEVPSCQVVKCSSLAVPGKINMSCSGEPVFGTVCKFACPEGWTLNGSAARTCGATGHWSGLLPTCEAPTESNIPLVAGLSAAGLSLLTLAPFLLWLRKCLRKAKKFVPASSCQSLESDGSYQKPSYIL
human Retinoid X Receptor beta (RXRb), RXRB (gene 6257), sequence (P28702 whole entry, looked up, the tested form may be a part): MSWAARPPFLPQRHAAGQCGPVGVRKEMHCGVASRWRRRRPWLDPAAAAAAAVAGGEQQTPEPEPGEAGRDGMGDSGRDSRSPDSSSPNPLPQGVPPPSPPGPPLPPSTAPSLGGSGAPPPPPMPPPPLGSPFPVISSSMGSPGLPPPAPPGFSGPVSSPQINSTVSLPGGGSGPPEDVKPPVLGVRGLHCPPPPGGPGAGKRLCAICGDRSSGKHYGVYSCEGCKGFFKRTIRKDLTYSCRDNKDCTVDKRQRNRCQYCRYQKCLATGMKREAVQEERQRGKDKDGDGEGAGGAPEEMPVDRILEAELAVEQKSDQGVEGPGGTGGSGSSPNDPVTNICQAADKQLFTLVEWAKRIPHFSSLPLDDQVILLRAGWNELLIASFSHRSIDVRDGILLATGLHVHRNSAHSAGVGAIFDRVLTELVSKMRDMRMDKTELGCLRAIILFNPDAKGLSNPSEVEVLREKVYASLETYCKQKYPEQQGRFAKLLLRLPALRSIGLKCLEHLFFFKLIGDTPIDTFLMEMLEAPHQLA

O=c1ccc(=O)[nH][nH]1
not listed: [19] | [20]
inactive: all other assays above

CCOP(=S)(OCC)Oc1ccc([N+](=O)[O-])cc1
active: [8] 25.2 µM | [13] 39 µM | [16] 21.5 µM
not listed: [3] | [10] | [20]
inactive: all other assays above

CC(C)=CC1C(C(=O)OCN2C(=O)C3=C(CCCC3)C2=O)C1(C)C (stereo not given)
active: [5] 26.9 µM | [7] 7.53 µM | [9] 27.9 µM | [19] 27.2 µM | [12] 11.3 µM | [14] 20 µM | [18] 8.64 µM
not listed: [10]
inactive: all other assays above

COP(=O)(NC(C)=O)SC (stereo not given)
active: [19] 5.17 µM
not listed: [10]
inactive: all other assays above

Cc1ccn2nc(S(=O)(=O)Nc3c(F)cccc3F)nc2n1
active: [15] 229 nM
not listed: [10] | [20]
inactive: all other assays above

CSc1nc(NC(C)C)nc(NC(C)C)n1
active: [19] 14 µM
not listed: [1]
inactive: all other assays above

CSc1nnc(C(C)(C)C)c(=O)n1N
not listed: [2] | [9] | [10] | [19] | [20]
inactive: all other assays above
